Each structure is given as a SMILES string. Among all 39,000 compounds or so, about 500 (1.3%) were called active. Shown is part of a subset that was picked to be rich in actives.

The assay has as its system S. aureus RN4220. The experiment in a line: growth inhibition call (relative growth <= 0.2). Particulars: 50 µM.
With `COc1ccc2c3c([nH]c2c1)[C@@H](CO)N(C[C@]13CN(C1)S(=O)(=O)c1cccs1)C(=O)c1ccccc1`, the growth inhibition call was “inactive”. In the case of `O=C(C[C@@H]1C=C[C@@H](NC(=O)Nc2ccc3c(c2)OCO3)[C@H](CO)O1)NCCCN1CCOCC1` it was “inactive”.

Take `C[C@@H]1CN([C@H](C)CO)S(=O)(=O)c2ccc(C#CCN(C)C)cc2O[C@H]1CN(C)Cc1ccc2c(c1)OCO2`: the growth inhibition call is “inactive”.

Regarding `COc1ccc(NC(=O)N(C)C[C@H]2Oc3c(NC(=O)Nc4cccc5ccccc45)cccc3C(=O)N([C@@H](C)CO)C[C@@H]2C)cc1`, the growth inhibition call was “inactive”. In the case of `CC1(C)SC2C(NC(=O)C(N)c3ccc(O)cc3)C(=O)N2C1C(=O)O` (stereo unspecified), the growth inhibition call is “active”.

With `COc1ccccc1CNC(=O)C[C@@H]1CC[C@H]2[C@@H](COC[C@H](O)CN2C(=O)Nc2ccc(F)cc2)O1`, the growth inhibition call was “inactive”. As for `Cc1noc(C)c1NC(=O)N(C)C[C@H]1OCCCC[C@@H](C)Oc2ccc(NS(=O)(=O)c3ccc(Cl)cc3)cc2C(=O)N([C@@H](C)CO)C[C@@H]1C`, the growth inhibition call was “inactive”. With `Nc1ccc(Oc2ccc3ccccc3c2Cl)c(Cl)c1`, the growth inhibition call was “active”. Turning to `O=C(/C=C/c1ccc(CNc2ccc([C@H]3O[C@@H](CSc4ccncc4)C[C@H](c4ccccc4)O3)cc2)cc1)NO`, the growth inhibition call is “inactive”. As to `COc1cccc(-c2ccc3c(c2)O[C@H](CN(C)C(=O)C2CC2)[C@@H](C)CN([C@@H](C)CO)S3(=O)=O)c1`, the growth inhibition call is “inactive”.

As to `COc1ccc(-n2nc(CCC(=O)N(C)O)cc2-c2ccc(Cl)cc2)cc1`, the growth inhibition call was “inactive”.

On to `CC[C@H](C)[C@H]1O[C@]2(C=C[C@@H]1C)C[C@@H]1C[C@@H](C/C=C(\C)[C@@H](O[C@H]3C[C@H](OC)[C@@H](O[C@H]4C[C@H](OC)[C@@H](NC(C)=O)[C@H](C)O4)[C@H](C)O3)[C@@H](C)/C=C/C=C3\CO[C@@H]4[C@H](O)C(C)=C[C@@H](C(=O)O1)[C@]34O)O2`, for which the growth inhibition call was “inactive”. For the molecule `CC1=CC(=O)c2ccccc2C1=O`, the growth inhibition call was “active”. For `COc1ccc2c3c(n(c2c1)C)[C@@H](CO)N(C[C@]13CN(C1)C(=O)CN(C)C)C(=O)CN(C)C`, the growth inhibition call is “inactive”.

Regarding `CCCN(C)C[C@H]1OCCCC[C@@H](C)Oc2ccc(NC(=O)Nc3ccc(F)cc3)cc2C(=O)N([C@@H](C)CO)C[C@H]1C`, the growth inhibition call is “active”. For the molecule `C[C@@H]1CN([C@@H](C)CO)C(=O)c2cc(NC(=O)CCN3CCOCC3)ccc2O[C@@H]1CN(C)C(=O)Nc1ccccc1`, the growth inhibition call is “inactive”. In the case of `NS(=O)(=O)c1ccc(Cl)cc1[N+](=O)[O-]`, the growth inhibition call was “inactive”. `O=C(O)c1ccnc(N2CC(O)(c3ccc(OCc4c(-c5c(Cl)cccc5Cl)noc4C4CC4)cc3Cl)C2)c1`: the growth inhibition call was “inactive”.

With `COc1c(C)cc(-c2cc3c(c(-c4ccccc4)n2)[Si](C(C)C)(C(C)C)O[C@H]3c2ccccc2)cc1C`, the growth inhibition call is “inactive”. As for `COc1ccc(S(=O)(=O)N(C)C[C@@H]2Oc3c(NS(=O)(=O)c4ccc(C)cc4)cccc3C(=O)N([C@H](C)CO)C[C@@H]2C)cc1`, the growth inhibition call was “inactive”.

With `C[C@@H]1CN([C@@H](C)CO)C(=O)c2cc(NS(C)(=O)=O)ccc2O[C@H]1CN(C)C(=O)Nc1ccccc1`, the growth inhibition call was “inactive”.

`O=C(N[C@@H](c1ccc(-c2ccccc2)cc1)c1cnccn1)C1CCN(CCCOc2ccccc2)CC1`: the growth inhibition call was “inactive”. Turning to `Cc1noc(C)c1S(=O)(=O)N(C)C[C@@H]1Oc2ccc(NS(=O)(=O)c3ccc(F)cc3)cc2C(=O)N([C@H](C)CO)C[C@@H]1C`, the growth inhibition call is “inactive”. As to `Cc1ccc(S(=O)(=O)N(C)C[C@H]2Oc3ccc(NS(=O)(=O)c4c(C)noc4C)cc3CC(=O)N([C@@H](C)CO)C[C@H]2C)cc1`, the growth inhibition call was “inactive”. Next, `C[C@@H]1CN([C@H](C)CO)C(=O)CCCn2cc(nn2)CO[C@H]1CN(C)C(=O)Nc1ccc(C(F)(F)F)cc1`: “active”; `CC1(C)SC2C(NC(=O)C(NC(=O)N3CCNC3=O)c3ccccc3)C(=O)N2C1C(=O)[O-].[Na+]` (stereo unspecified): “active”; `O=C(O)CN(CC(=O)O)Cc1cc2c(-c3ccccc3C(=O)O)c3cc(CN(CC(=O)O)CC(=O)O)c(=O)cc-3oc2cc1O`: “inactive”. `COc1cccc(CNC(=O)C[C@@H]2C=C[C@@H](NC(=O)C3CCOCC3)[C@H](CO)O2)c1`: the growth inhibition call is “inactive”. `NC(=O)NN=Cc1ccc([N+](=O)[O-])o1`: the growth inhibition call is “active”. As to `C[C@H]1CN([C@@H](C)CO)C(=O)c2cc(NC(=O)Nc3cccc4ccccc34)ccc2O[C@H]1CN(C)C(=O)Nc1ccccc1`, the growth inhibition call was “inactive”. For `C[C@@H]1CN([C@@H](C)CO)C(=O)c2c(c3ccccc3n2C)-c2ccccc2CO[C@H]1CN(C)Cc1ccc(F)cc1`, the growth inhibition call is “inactive”. Take `COCCNC(=O)c1cn(C)nc1OC`: the growth inhibition call is “inactive”. As for `C[C@H]1CN([C@@H](C)CO)C(=O)c2cc(NC(=O)Cn3cnnn3)ccc2O[C@@H]1CN(C)C(=O)Nc1ccccc1`, the growth inhibition call is “inactive”. As to `CO[C@H]1CN(C)C(=O)c2ccc(NC(=O)Nc3cccc(Cl)c3)cc2OC[C@@H](C)N(C(=O)Nc2c(C)noc2C)C[C@@H]1C`, the growth inhibition call was “inactive”.

As for `CCC[C@@H]1C[C@@H](C(=O)N[C@H]([C@H]2O[C@H](SC)[C@H](O)[C@@H](O)[C@H]2O)[C@@H](C)Cl)N(C)C1`, the growth inhibition call was “active”.

Take `C[C@@H]1CCCCO[C@@H](CN(C)S(=O)(=O)c2cccs2)[C@H](C)CN([C@H](C)CO)C(=O)c2cc(NC(=O)c3ccccc3)ccc2O1`: the growth inhibition call is “inactive”.

On to `C[C@H]1CN([C@@H](C)CO)C(=O)c2cc(NS(C)(=O)=O)ccc2O[C@H]1CN(C)S(=O)(=O)c1ccccc1`, for which the growth inhibition call was “inactive”. On to `C[C@@H]1CN([C@H](C)CO)C(=O)c2cccc(NC(=O)c3cnccn3)c2O[C@H]1CN(C)Cc1ccc2c(c1)OCO2`, for which the growth inhibition call is “inactive”.

For `CCCC#Cc1cnc2c(c1)C(=O)N([C@@H](C)CO)C[C@H](C)[C@@H](CN(C)C(=O)c1ccc3c(c1)OCO3)O2`, the growth inhibition call is “inactive”. Regarding `N[C@H]1CCN(c2nc3c(cc2F)c(=O)c(C(=O)O)cn3-c2ccc(F)cc2F)C1`, the growth inhibition call is “active”. Turning to `COc1cc(CN2CCC(C(=O)N[C@@H](c3ccc(F)cc3)c3ccc4ccccc4n3)CC2)cc(OC)c1`, the growth inhibition call was “inactive”. As for `Cc1ccc(C(C)C)cc2c(C)ccc1-2`, the growth inhibition call was “inactive”. In the case of `Cc1ccc(S(=O)(=O)Nc2cccc3c2O[C@@H](CN(C)S(=O)(=O)c2cn(C)cn2)[C@H](C)CN([C@H](C)CO)C3=O)cc1`, the growth inhibition call is “inactive”. Regarding `C[C@@H]1CN([C@H](C)CO)C(=O)c2c(c3ccccc3n2C)-c2ccccc2CO[C@@H]1CN(C)Cc1ccccc1`, the growth inhibition call is “inactive”. As to `COCC(=O)Nc1ccc2c(c1)[C@H]1C[C@H](CC(=O)N3CCOCC3)O[C@H](CO)[C@H]1O2`, the growth inhibition call was “inactive”. For `Cc1noc(C)c1S(=O)(=O)N(C)C[C@@H]1OCCCC[C@@H](C)Oc2ccc(NS(=O)(=O)c3cn(C)cn3)cc2C(=O)N([C@@H](C)CO)C[C@H]1C`, the growth inhibition call was “inactive”.
